The panel holds about 79,000 compounds, 15% with a hit somewhere; the sample as a whole holds those more often. The source made the active and inactive calls. Cut-off read from the data, not from the text of the source: active = growth inhibition above about 70%; inactive = the rest.
Assays:
[1] = NCI Yeast Anticancer Drug Screen. Data for the rad50 strain (AID 155);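 note: 0% = growth of vehicle-only cultures of the same strain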; settings: S. cerevisiae rad50 strain growth inhibition; at 50.0 µM; active compounds read high
In short: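 Cells are treated with compound, grown, and their growth is then scored against vehicle-only cultures of the same repair-deficient yeast strain.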

[2] = NCI Yeast Anticancer Drug Screen. Data for the mec2-1 strain (AID 157); settings: S. cerevisiae mec2-1 strain, at 50.0 µM, active compounds read high
In short: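 Yeast mec2-1 mutant treated with compound. Readout: growth inhibition vs vehicle controls.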

[3] = NCI Yeast Anticancer Drug Screen. Data for the sgs1 mgt1 strain (AID 161);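 note: 0% = growth of cultures given vehicle only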; settings: S. cerevisiae sgs1 mgt1 strain, at 50.0 µM, active compounds read high
In short: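 Mutant yeast exposed to compound; growth scored against vehicle-only wells.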

[4] = NCI Yeast Anticancer Drug Screen. Data for the cln2 rad14 strain (AID 165);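 note: 0% = growth equal to vehicle treated cultures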; settings: S. cerevisiae cln2 rad14 strain, at 50.0 µM, active compounds read high
In short: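 cln2 rad14 yeast strain; compound exposure; growth inhibition read vs vehicle controls.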

[5] = NCI Yeast Anticancer Drug Screen. Data for the bub3 strain (AID 167); settings: S. cerevisiae bub3 mutant strain, at 50.0 µM, active compounds read high
In short: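 Part of a panel of yeast mutants defective in DNA damage repair or cell cycle regulation. Each strain is grown with compound, and inhibition is calculated relative to solvent-treated cultures.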

[6] = NCI Yeast Anticancer Drug Screen. Data for the mlh1 rad18 strain (AID 175); settings: S. cerevisiae mlh1 rad18 strain growth inhibition; at 50.0 µM; active compounds read high
In short: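 Yeast w/ defined DNA-repair lesions; compound exposure; growth vs vehicle controls → % inhibition.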

Measured: growth inhibition

COc1cc(-c2oc3c(OC)c(OC)cc(O)c3c(=O)c2OC)ccc1O
inactive: [1] 11.7% | [2] -8.1% | [3] -8.7% | [4] -5.3% | [5] -9.05% | [6] -0.05%

O/N=C\c1cc2ccccc2c[n+]1Cc1ccc2ccccc2c1Br
inactive: [1] 9.25% | [2] 32.1% | [3] 44.6% | [4] 48% | [5] 2.9% | [6] 38.8%

CCCC(C(=O)O)C(O)(CC(=O)O)C(=O)O (configuration not stated)
inactive: [1] 18.6% | [2] -14.6% | [3] 11.4% | [4] -32.1% | [5] 7.85% | [6] -20.6%

COc1cccc(/C=C2\CCC(C)(CN(C)C)C2=O)c1 (configuration not stated)
inactive: [1] 32.9% | [2] 9.1% | [3] 38.9% | [4] 29.2% | [5] 13.2% | [6] 29.9%

N#CCc1c(-c2ccccc2)n(S(=O)(=O)c2ccccc2)c2ccccc12
inactive: [1] 4.45% | [2] -2.55% | [3] -20.6% | [4] 8.45% | [5] -9.9% | [6] -5.3%

O=C1c2cc(Cl)ccc2-n2c(noc2=O)C2CSCN12 (configuration not stated)
inactive: [1] -8% | [2] -10.3% | [3] -21% | [4] 8.85% | [5] -18.3% | [6] 11.6%

CCCCCc1ccccc1OCC1CO1 (configuration not stated)
inactive: [1] 6.75% | [2] -9.15% | [3] -17.6% | [4] 11.6% | [5] 5.1% | [6] 27.2%

CC(=O)NC1C(OCc2ccccc2)OC(CO)C(O)C1OC(C)C(=O)NC(C)C(=O)N[C@@H](CCC(=O)OCCCNC1c2ccccc2Nc2cccc([N+](=O)[O-])c21)C(N)=O (some centres not stated)
inactive: [1] 63.4% | [5] 11.7%
active: [2] 82.7% | [3] 78.2% | [4] 83.5% | [6] 77.8%

CCCCCCCCCCCC(=O)OCC1OC(n2cc(F)c(=O)[nH]c2=O)C(N)C(OC(=O)CCCCCCCCCCC)C1O (configuration not stated)
inactive: [1] -9% | [2] -34.9% | [3] -51.6% | [4] 4.2% | [5] -34.9% | [6] -45.5%

CC(/C=C/c1ccccc1)=N\NC(=S)N/N=C(C)/C=C/c1ccccc1
inactive: [1] 10.5% | [2] 37.6% | [3] 21.5% | [4] 9.3% | [5] 49.5% | [6] 11.1%

CCOC(=O)C1(C(=O)OCC)C2C=CC(C2)C1C(=O)OC (configuration not stated)
inactive: [1] -0.65% | [2] -2.4% | [3] 15.8% | [4] -60.3% | [5] 8.45% | [6] 8.3%

[O-]C(=N/C(=N/[n+]1ccccc1)c1ccccc1)c1ccccc1
inactive: [1] 12.2% | [2] 10.9% | [3] 4.2% | [4] -9% | [5] -4.05% | [6] 2%

CCCCCCCCCCCCCCCC(=O)NOCc1cscn1
inactive: [1] -0.8% | [2] -29.1% | [3] -3.25% | [4] -22.1% | [5] -12.8% | [6] 6.1%

CCCCC(=O)/C=C/c1ccccc1
inactive: [1] 12.3% | [2] -8.15% | [3] -3.95% | [4] -46.5% | [5] -6.6% | [6] -3.4%

O=C(ON=C1c2ccccc2C(Br)C(Br)c2ccccc21)c1ccccc1 (configuration not stated)
inactive: [1] 38% | [2] 16.9% | [3] 35.7% | [4] 17.6% | [5] 49% | [6] 30.6%

C=C(C)C(=O)Nc1ccc(-n2[nH]c(C)c(N=Nc3ccc(N(C)C)cc3)c2=O)cc1
inactive: [1] 6.95% | [2] -5.5% | [3] -14.6% | [4] -36% | [5] -2.55% | [6] 1.85%

O=[N+]([O-])c1ccc(O)c(N=Cc2ccc(C=Nc3cc([N+](=O)[O-])ccc3O)cc2)c1
inactive: [1] -24.9% | [2] -19.8% | [3] -13.8% | [4] 1.2% | [5] -5.1% | [6] -17.6%

C[C@]12CCC(=O)C=C1CC[C@@H]1[C@@H]2C(=O)C[C@@]2(C)[C@H]1CC[C@]2(O)C(=O)C=O
inactive: [1] -5% | [2] -1.4% | [3] 13.8% | [4] 16.9% | [5] -10.8% | [6] 2.45%

CC(=O)Nc1ccc(S(=O)(=O)NCCC(=O)O)cc1
inactive: [1] -9.7% | [2] -16.6% | [3] 2.45% | [4] 4.3% | [5] 4.45% | [6] 21.8%

Nc1nc(N)c(N=Nc2ccccc2[N+](=O)[O-])c(=O)[nH]1
inactive: [1] 5.85% | [2] -15.8% | [3] 2.4% | [4] -4.95% | [5] 11.1% | [6] -1.05%

COc1ccc(OC)c(CCCC(=O)O)c1
inactive: [1] 9.6% | [2] 7.65% | [3] 2.7% | [4] 4.35% | [5] 2.05% | [6] -8.7%

CC1(C)CCCCC1/C=C/C(CC(O)(C(F)(F)F)C(F)(F)F)=N\Nc1ccc([N+](=O)[O-])cc1[N+](=O)[O-] (configuration not stated)
inactive: [1] 15.1% | [2] 9.1% | [3] 4.65% | [4] 18.1% | [5] 16.1% | [6] 26.6%

CC1CCOCO1 (configuration not stated)
inactive: [1] -3.3% | [2] 0.1% | [3] -1.05% | [4] 1.75% | [5] 13.1% | [6] -9.2%

O=C(Cc1ccccc1)NNC(=O)Nc1ccccc1
inactive: [1] 4% | [2] -3.6% | [3] 9.4% | [4] -26.6% | [5] 2.5% | [6] 1.05%

C=C1C(=O)O[C@@H]2[C@H]3[C@H](C)C(=O)C=C[C@]3(C)CC[C@@H]12
inactive: [1] 21.3% | [2] -24.9% | [3] 39% | [4] 13.4% | [5] 8.95% | [6] -23.6%

COc1ccccc1Nc1n[nH]c(=S)s1
inactive: [1] 11.5% | [2] -5.9% | [3] 58.5% | [4] 16.9% | [5] 14.1% | [6] 5.05%

CN1c2ccccc2N(C)C2C1N(C)c1ccccc1N2C (configuration not stated)
inactive: [1] -38.9% | [2] -28.4% | [3] -12.4% | [4] -1.8% | [5] -19.9% | [6] -36.1%

COc1ccccc1CCCO
inactive: [1] -1.8% | [2] 1.2% | [3] 1.55% | [4] 11.2% | [5] 10.1% | [6] -3.1%

CC(C)c1ccc(C(=O)OCC2CCCO2)cc1 (configuration not stated)
inactive: [1] 7.95% | [2] 13.1% | [3] 6.5% | [4] -13.7% | [5] -5.3% | [6] 3.65%

CCOC(=O)c1c(OC)ccc2ccccc12
inactive: [1] 13.3% | [2] 10.7% | [3] 4% | [4] -29.9% | [5] 21.6% | [6] 0.35%

CCOC(C)C(=O)C=O (configuration not stated)
inactive: [1] -17.9% | [2] -13.6% | [3] -17.2% | [4] -4.55% | [5] -13.4% | [6] -8.4%

CC(C)(C)NC(=O)Oc1ccccc1C(N)=O
inactive: [1] 4.4% | [2] -3.45% | [3] -5.2% | [4] -78.4% | [5] 4.9% | [6] -11.7%

O=Cc1cccc2[nH]ccc12
inactive: [1] 5.9% | [2] -7.95% | [3] 13% | [4] -4.6% | [5] 7.85% | [6] 3.25%

O=C(c1ccccc1)c1oc(CO)cc(=O)c1O
inactive: [1] -1% | [2] -12% | [3] -4.35% | [4] -48.1% | [5] -3.9% | [6] -16.1%

O=C1C2C3CCC(C3)C2N1Cc1ccccc1 (configuration not stated)
inactive: [1] 5.8% | [2] -1.65% | [3] -2.15% | [4] -27.2% | [5] 13.6% | [6] -14.8%

CN=C1CC2CCCC1C2 (configuration not stated)
inactive: [1] -15.7% | [2] 0.85% | [3] -5.8% | [4] -6.1% | [5] -7.95% | [6] -15.4%

O=c1/c(=C\C=C\c2ccccc2)sc2n1CCN=2
inactive: [1] -15.7% | [2] -40.6% | [3] -11.3% | [4] -10.8% | [5] -22.2% | [6] -13.5%

CC(C)(C)c1ccc(O)c(C(O)c2ccncc2)c1 (configuration not stated)
inactive: [1] 7.3% | [2] -12.4% | [3] 9.15% | [4] -6.75% | [5] 1.6% | [6] 16.6%

COc1ccc(C(=O)Nc2ccccc2)cc1
inactive: [1] 7.45% | [2] 8.7% | [3] -0.3% | [4] 6.25% | [5] -1.2% | [6] -4.65%

Fc1ccc(-c2cc(-c3cc(-c4ccc(F)cc4)n[nH]3)[nH]n2)cc1
inactive: [1] 20.6% | [2] 9.2% | [3] 25.9% | [4] 6.6% | [5] 9.4% | [6] 32.1%

CC(=O)OC(C)C1(C)CCC2CCCC(C)(C)C2C1 (configuration not stated)
inactive: [1] -6.4% | [2] -5.15% | [3] -11.9% | [4] 0.7% | [5] 9.45% | [6] -13.7%

CC1=NN(C(=O)c2ccc(Cl)cc2)C(=O)/C1=C/c1ccc(Cl)cc1
inactive: [1] -28.6% | [2] -47.4% | [3] -69.2% | [4] -19.6% | [5] -33% | [6] -44.2%
